PubChem BioAssay AID1942 (Johns Hopkins Ion Channel Center, 2009)
In all, about 2,400 compounds went through this assay and about 580 (24%) were called active.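 How the source made its calls: active means activity change at or above the mean plus 3 SD of buffer wells without dofetilide, per plate; inactive means the rest.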 A selection follows.

target: Potassium voltage-gated channel subfamily KQT member 2 (Rattus norvegicus) (UniProt O88943); test: rat KCNQ2 channel activation by compounds alone, confirmation, counter-screen for hERG block protector project, cell-based, CHO, FluxOR thallium flux (AID 1942); details: CHO-KCNQ2 cells, FluxOR thallium flux fluorescence; at 10 µM; hits give high values;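 further: normalized value minus buffer-control mean plus three SD of buffer wells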
Sequence (O88943 whole entry, looked up): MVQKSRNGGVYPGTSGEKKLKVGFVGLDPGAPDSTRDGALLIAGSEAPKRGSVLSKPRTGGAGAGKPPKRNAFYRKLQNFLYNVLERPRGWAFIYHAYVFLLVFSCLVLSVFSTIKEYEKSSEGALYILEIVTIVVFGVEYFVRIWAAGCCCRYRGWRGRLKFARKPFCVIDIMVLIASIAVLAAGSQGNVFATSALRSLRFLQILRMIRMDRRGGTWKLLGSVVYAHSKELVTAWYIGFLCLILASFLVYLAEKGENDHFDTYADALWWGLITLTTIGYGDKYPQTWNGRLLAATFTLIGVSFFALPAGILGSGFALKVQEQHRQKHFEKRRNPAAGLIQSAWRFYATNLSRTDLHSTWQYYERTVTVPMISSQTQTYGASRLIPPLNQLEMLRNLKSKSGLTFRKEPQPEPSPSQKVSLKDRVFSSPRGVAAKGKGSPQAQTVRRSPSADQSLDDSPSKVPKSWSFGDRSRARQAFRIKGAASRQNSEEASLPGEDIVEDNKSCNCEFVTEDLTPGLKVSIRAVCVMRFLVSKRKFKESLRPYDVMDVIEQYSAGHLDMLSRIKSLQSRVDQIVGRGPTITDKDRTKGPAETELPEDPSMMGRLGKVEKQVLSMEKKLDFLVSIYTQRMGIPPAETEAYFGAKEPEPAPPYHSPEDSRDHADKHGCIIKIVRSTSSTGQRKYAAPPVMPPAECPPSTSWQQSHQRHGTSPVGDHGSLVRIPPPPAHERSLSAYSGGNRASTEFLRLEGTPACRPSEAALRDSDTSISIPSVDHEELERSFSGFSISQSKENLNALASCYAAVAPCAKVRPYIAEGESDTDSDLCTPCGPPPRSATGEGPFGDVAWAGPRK

Row | SMILES | activity change, less the hit threshold
1 | Cc1nnc(SCC2=C(C(=O)O)N3C(=O)C(NC(=O)Cn4nc(C(F)F)cc4C)C3SC2)s1 (stereo not given) | -16.5% (inactive)
2 | O=C(NC(=S)Nc1cc(C(F)(F)F)ccc1N1CCOCC1)c1ccco1 | -11.4% (inactive)
3 | O=c1[nH]c(SCc2cccc(Cl)c2)nc2ccccc12 | -14.1% (inactive)
4 | O=C(c1ccc(Cl)c(S(=O)(=O)N2CCCC2)c1)N1CCN(c2ccccc2F)CC1 | -7.1% (inactive)
5 | CCC1(C)CC2(CCCN(CCC(=O)c3ccccc3)C2)CCO1 (stereo not given) | -25% (inactive)
6 | CC(=O)n1nc(-c2ccncc2)nc1SCC(=O)Nc1cccc(Cl)c1 | -21.7% (inactive)
7 | O=C(NC(=S)N1CCc2ccccc21)c1ccccc1Br | 105% (active)
8 | NC(=O)C1CCN(C(=O)CC(c2ccccc2)c2ccccc2)CC1 | -24% (inactive)
9 | O=C(CN1C(=O)c2ccccc2S1(=O)=O)NCCSCc1ccccc1Cl | -15.3% (inactive)
10 | C/C(=N/NC(=S)Nc1cccc(C)c1)c1cccc([N+](=O)[O-])c1 | -13.2% (inactive)
11 | CCCOc1ccc(C(=O)NNC(=S)NC(=O)c2ccco2)cc1 | -27.6% (inactive)
12 | CS(=O)(=O)N(CCc1ccccc1)CC(=O)N1CCN(c2ccc(F)cc2)CC1 | -26.1% (inactive)
13 | CCC(=O)N1c2ccc(C)cc2C2=NNC(=S)NC21O (stereo not given) | -16.9% (inactive)
14 | CC(C)NC(=S)N/N=C/c1ccc(C(C)(C)C)cc1 | -8.8% (inactive)
15 | O=C1c2ccccc2C(=O)N1Cc1ccco1 | -11.8% (inactive)
16 | CC(C)(C)c1csc(NNC(=O)c2ccc(Cl)cc2)n1 | -7.6% (inactive)
17 | S=c1[nH]c2cc(-c3ccccc3)ccc2o1 | 86.2% (active)
18 | CCN1CCN(CCNC(=O)CCCn2nc(C)c3c(C)n(-c4ccc(C)cc4)nc3c2=O)CC1 | -21% (inactive)
19 | COc1ccc(NC(=O)c2cc(S(=O)(=O)N3CCOCC3)ccc2N2CCOCC2)cc1 | -16.6% (inactive)
20 | COc1cc(OC)cc(C(=O)NC(=S)Nc2ccc(NC(=O)c3ccco3)cc2)c1 | -20.6% (inactive)
21 | CC(C)(C)c1ccc(C(=O)CC(=O)c2cc(Cl)ccc2O)cc1 | -11.6% (inactive)
22 | CCOC(=O)/C(C)=N/NC(=O)c1cccc([N+](=O)[O-])c1 | 5.2% (active)
23 | O=C(Nc1ncc(Cc2ccc(C(F)(F)F)cc2)s1)c1ccc(-c2cccc([N+](=O)[O-])c2)o1 | -12.3% (inactive)
24 | OC(CNCC(c1ccc(Cl)cc1Cl)c1c[nH]c2ccccc12)c1ccccc1 (stereo not given) | -43.4% (inactive)
25 | CO/N=C(\CCC(=O)O)c1cccs1 | -9.3% (inactive)

Row | SMILES | activity change, less the hit threshold
26 | COc1ccc(CCNC(=O)Cn2c(=O)n(-c3ccc(F)cc3)c(=O)c3sccc32)cc1OC | -19.4% (inactive)
27 | COC(=O)c1c(NC(=O)C2CC=CCC2C(=O)O)sc(C)c1C (stereo not given) | -12.3% (inactive)
28 | CCN1C(=O)[C@H]2[C@@H](c3ccc(-c4ccc(OC)cc4)cc3)N[C@@](C)(C(=O)OC)[C@H]2C1=O | -17.6% (inactive)
29 | O=C(Nc1cccc(N=Cc2cc(Cl)cc(Br)c2O)c1)c1ccco1 | 22.4% (active)
30 | Cc1ccccc1NC(=O)CN1C(=O)S/C(=C\c2ccc(-c3cccc(C(=O)O)c3C)o2)C1=O | -22.4% (inactive)
31 | Cc1ccc(-c2nc(CS(=O)(=O)CC(=O)NCCN3CCOCC3)c(C)o2)cc1 | -12.6% (inactive)
32 | Cc1ccc(NC(=O)CSc2nnc(C3CC3)n2CC2CCCO2)c(C)c1 (stereo not given) | -18.6% (inactive)
33 | O=C(Nc1cccnc1)c1ccc(COc2cc(Cl)ccc2Cl)o1 | -20% (inactive)
34 | O=C(NC(=S)Nc1ccc(N2CCCCC2)c(Cl)c1)c1cccs1 | -0.7% (inactive)
35 | O=C(Cn1c(=O)c2cccn2c2ccccc21)NCCc1ccc(Cl)cc1 | -34.9% (inactive)
36 | O=c1c2ccccc2nc(-c2ccc(Cl)c(Cl)c2)n1O | 68.4% (active)
37 | CCCn1c(=S)[nH]c2sc3c(c2c1=O)CCCC3 | 72% (active)
38 | C/C(=N\NC(N)=S)c1ccncc1 | -10.4% (inactive)
39 | O=C(NCc1cccc(Cl)c1)c1ccncc1 | -23.6% (inactive)
40 | Nc1ncnc(NC2CCS(=O)(=O)C2)c1[N+](=O)[O-] (stereo not given) | -11.2% (inactive)
41 | CCn1ncc(Cl)c1C(=O)NC(=S)Nc1ccccc1Br | 29.9% (active)
42 | C#CCN1C(=O)S/C(=C\c2ccc(-c3ccc(C(=O)O)cc3C)o2)C1=O | -20.3% (inactive)
43 | O=c1c(C(c2ccc(O)cc2)c2c(O)nc3n(c2=O)CCS3)c(O)nc2n1CCS2 | -11.7% (inactive)
44 | O=C(NC(=S)Nc1ccc(N2CCCCC2)cc1)c1ccco1 | 45.9% (active)
45 | CCC1CCCCN1C(=S)NC(=O)c1cccc([N+](=O)[O-])c1 (stereo not given) | 24% (active)
46 | COCCNC(=O)CN(C(=O)c1ccc(N2CCCC2)nc1)c1ccccc1 | -18.5% (inactive)
47 | Cn1c(NNC(=O)C(c2ccccc2)c2ccccc2)cc(=O)n(C)c1=O | -1.8% (inactive)
48 | O=C(NC(=S)Nc1cccc(Cl)c1N1CCCCC1)c1ccco1 | -12.3% (inactive)
49 | O=C(Cn1nnc(-c2cccc(C(F)(F)F)c2)n1)N1CCCCCC1 | 13.3% (active)
50 | CCN(CC)C(=O)CN1C(=O)c2cccc3cccc(c23)C1=O | -24.8% (inactive)

Row | SMILES | activity change, less the hit threshold
51 | O=C(Nc1ccc2[nH]c(=S)sc2c1)Nc1ccccc1F | -19% (inactive)
52 | O=C(N/N=C/C(Cl)=C/c1ccc([N+](=O)[O-])cc1)C(=O)Nc1ccc(C(=O)O)cc1 | -18.4% (inactive)
53 | CS(=O)(=O)c1sc(C(=O)NC(=S)Nc2ccc(OC(F)(F)F)cc2)c2c1C=CCC2 | -11% (inactive)
54 | Cc1ccc(C(=O)NC(=S)N(C)Cc2ccccc2)cc1 | 7.1% (active)
55 | CN(C)c1ccc(N=Nc2ccc(C(=O)O)cc2)cc1 | -18.5% (inactive)
56 | Cc1cc(=O)oc2cc(OCC(=O)OCC(=O)NC(C)C)ccc12 | -16.8% (inactive)
57 | CC1(C)Cc2c(sc(NC(=O)C(=O)N3CCCC3)c2C#N)CO1 | -3.6% (inactive)
58 | COc1cc2c(cc1OC)CN(C(=O)c1ccc3nc[nH]c3c1)CC2 | -2.1% (inactive)
59 | CCOC(=O)C1=NN(C(=O)c2cccc(Br)c2)C(O)(C(C)(C)C)C1 (stereo not given) | 87.6% (active)
60 | Cc1ccsc1/C=C1/SC(=O)N(CC(=O)N2CCCC2)C1=O | -18.9% (inactive)
61 | O=C(O)c1cccc2cc(-c3ccccc3)oc(=O)c12 | -17.7% (inactive)
62 | CCCN1CCN(CCCNC(=O)Cn2nc(C)n3c(cc4cc(OC)ccc43)c2=O)CC1 | -25.2% (inactive)
63 | O=C(N/N=C/c1ccc(-c2ccccc2)o1)c1ccccc1O | -5.7% (inactive)
64 | CNC(=S)Nc1sc2c(c1C(=O)OC)CCC2 | 8.9% (active)
65 | CC12CCC3(CO)COC(c4ccccc4O1)C2C3 (stereo not given) | -21.5% (inactive)
66 | CCC1(c2ccc(Cl)cc2)NC(=S)N(c2ccccc2)N1 (stereo not given) | 84.8% (active)
67 | Cc1ccc(/C=N/Nc2ccc(C(=O)O)cc2)o1 | -9.1% (inactive)
68 | Cc1c(Cl)cccc1NC(=S)N=Nc1c(O)n(CN2CCOCC2)c2ccccc12 | 4.9% (active)
69 | CCc1nnc(NC(=O)c2cccc(C(=O)Nc3nnc(CC)s3)n2)s1 | -22.2% (inactive)
70 | Cn1c(=O)[nH]c(=O)c2c1nc(CN1CCN(c3ccccc3F)CC1)n2CCCc1ccccc1 | -12.9% (inactive)
71 | O=C(NNc1nc2c(F)cccc2s1)c1cc(=O)c2ccccc2o1 | -19.2% (inactive)
72 | Cc1ccc(C(=O)CC(=O)c2cc(Cl)ccc2O)cc1 | -19.3% (inactive)
73 | CCOc1ccc(NC(=O)c2ccc3c(c2)CCN3S(C)(=O)=O)cc1 | -27.8% (inactive)
74 | O=c1c(-c2ccccc2)[n+]([O-])c2ccccc2n1O | -16.2% (inactive)
75 | Cc1cc2c(cc(C(=O)OC(C(=O)NCc3ccco3)C(C)C)n2C)o1 (stereo not given) | -16.3% (inactive)

Row | SMILES | activity change, less the hit threshold
76 | Cc1csc(NC(=O)C2C3C=CC(C3)C2C(=O)O)n1 (stereo not given) | -13.2% (inactive)
77 | CC(C)C(O)(C#CCN1CCCC1)c1ccccc1 (stereo not given) | -11.8% (inactive)
78 | CC(NC(=O)c1ccncc1)C(C)(C)C (stereo not given) | 2.9% (active)
79 | Cc1cccc(C(=O)NC(=S)NNC(=O)COc2c(C)cccc2C)c1 | -27.8% (inactive)
80 | O=C1N(CN2CCN(Cc3ccccc3)CC2)c2ccccc2C12OCCCO2 | -12.5% (inactive)
81 | S=c1[nH]c(-c2ccccc2)cs1 | 61.9% (active)
82 | O=C(Nc1ccccc1)N1CCSc2cc(Cl)ccc21 | -9.1% (inactive)
83 | CCOc1ccc(S(=O)(=O)N2CCN(Cc3ccc4c(c3)OCO4)CC2)cc1C | -28.7% (inactive)
84 | Cc1ccc(-c2csc3nc[nH]c(=S)c23)cc1C | 2.5% (active)
85 | CC(C)(C)NC(=O)C(=O)NNC(=O)c1ccc(C(C)(C)C)cc1 | 27.1% (active)
86 | O=c1oc2ccccc2c(Cl)c1CN1CCCCC1 | 8.6% (active)
87 | Cc1ccc2[nH]c3c(c2c1)CNCC3 | -13.7% (inactive)
88 | COc1ccc(/C=C2/S/C(=N/N=C3\CC4CCC3(C)C4(C)C)NC2=O)cc1 (stereo not given) | -9.1% (inactive)
89 | Nc1nc2n(n1)C1(CCCCC1)C1=C(CCCC1)N2 | -18.5% (inactive)
90 | O=C1CC(c2ccccc2)c2cccc(F)c21 (stereo not given) | -11.3% (inactive)
91 | N#Cc1cccc(N=c2ssnc2Cl)c1 | -15.2% (inactive)
92 | CCC(NS(=O)(=O)c1cn(C)nc1C)c1ccccc1 (stereo not given) | -7.9% (inactive)
93 | CCCCCn1c(=S)[nH]c2ncccc2c1=O | 17.1% (active)
94 | O=C(NCCCN1CCOCC1)c1ccc(CS(=O)(=O)Cc2ccccc2Cl)o1 | -26.5% (inactive)
95 | O=C(Cn1nc(-c2ccccc2)c2ccccc2c1=O)Nc1ccc(O)cc1 | -25.7% (inactive)
96 | CCOC(=O)c1cnc(-n2nc(C)cc2C)nc1Nc1cccc(C(=O)O)c1 | -13.4% (inactive)
97 | COc1cccc(OCC(=O)NNC(=O)C(=O)Nc2cccc(C)c2)c1 | 33.1% (active)
98 | CCOC(=O)C1=C(c2ccccc2)NC(=O)NC1c1ccc(O)c(Cl)c1 (stereo not given) | 0.1% (active)
99 | CC(NC(=O)COC(=O)C1CCC1)c1ccccc1 (stereo not given) | -21.4% (inactive)
100 | O=C(Nc1nc(=S)ss1)c1ccc(Cl)cc1Cl | 100% (active)
